Test results published in publication PMC7862700, “An all-to-all approach to the identification of sequence-specific readers for epigenetic DNA modifications on cytosine”.

Tests used:
Test in all cases: DAPPL (digital affinity profiling via proximity ligation, sequencing); 10 mM Tris-HCl pH 7.5, 50 mM NaCl, 1 mM DTT, 4% glycerol, room temperature, 30 min; GST-TFs on glutathione beads, 16-mer random dsDNA library, 0.1% formaldehyde crosslink after washing; high values mean tight binding
Details in all cases: protein: recombinant; tags: N-terminal GST; dsDNA, one strand shown
ELK1 = biological target: T1, ELK1 (Homo sapiens, UniProt P19419 1-428)
T1 sequence: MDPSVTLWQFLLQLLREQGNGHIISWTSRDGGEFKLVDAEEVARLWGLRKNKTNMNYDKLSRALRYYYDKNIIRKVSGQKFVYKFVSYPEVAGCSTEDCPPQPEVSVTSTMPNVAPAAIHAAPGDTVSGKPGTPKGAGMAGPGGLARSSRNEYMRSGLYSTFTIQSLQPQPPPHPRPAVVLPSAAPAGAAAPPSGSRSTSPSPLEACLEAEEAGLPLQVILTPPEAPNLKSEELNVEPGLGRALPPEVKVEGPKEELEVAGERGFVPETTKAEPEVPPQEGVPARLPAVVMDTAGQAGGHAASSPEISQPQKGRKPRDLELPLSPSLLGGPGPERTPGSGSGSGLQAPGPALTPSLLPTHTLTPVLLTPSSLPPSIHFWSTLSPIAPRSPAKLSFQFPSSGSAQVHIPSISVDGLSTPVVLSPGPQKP
In short: (§1)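 In yeast, human transcription factors were expressed with a GST fusion, then pulled down on glutathione beads and given DNA barcodes. Pooled with a tag-only sample, they were exposed to 200 nmole of a 16-mer random double-stranded DNA library (Tris/NaCl/DTT/glycerol buffer, room temperature, 30 min), washed, crosslinked with 0.1% formaldehyde, proximity-ligated using BsaI/T4 ligase for 1 h at 37 °C, PCR-amplified and read on an Illumina NextSeq500. Each hexamer's frequency of reads for a factor, divided by the matching frequency for the tag-only sample, gives the binding signal.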

SPIC = biological target: T2, SPIC (Homo sapiens, UniProt Q8N5J4 1-248)
T2 sequence: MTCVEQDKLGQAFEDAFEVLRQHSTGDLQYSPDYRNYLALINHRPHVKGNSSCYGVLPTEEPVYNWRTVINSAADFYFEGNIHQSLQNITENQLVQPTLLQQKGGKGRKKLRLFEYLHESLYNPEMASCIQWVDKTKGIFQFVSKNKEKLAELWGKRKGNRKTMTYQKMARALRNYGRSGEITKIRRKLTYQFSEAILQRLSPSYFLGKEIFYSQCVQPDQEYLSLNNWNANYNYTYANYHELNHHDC
In short: as §1

ETV7 = biological target: T3, ETV7 (Homo sapiens, UniProt Q9Y603 1-341)
T3 sequence: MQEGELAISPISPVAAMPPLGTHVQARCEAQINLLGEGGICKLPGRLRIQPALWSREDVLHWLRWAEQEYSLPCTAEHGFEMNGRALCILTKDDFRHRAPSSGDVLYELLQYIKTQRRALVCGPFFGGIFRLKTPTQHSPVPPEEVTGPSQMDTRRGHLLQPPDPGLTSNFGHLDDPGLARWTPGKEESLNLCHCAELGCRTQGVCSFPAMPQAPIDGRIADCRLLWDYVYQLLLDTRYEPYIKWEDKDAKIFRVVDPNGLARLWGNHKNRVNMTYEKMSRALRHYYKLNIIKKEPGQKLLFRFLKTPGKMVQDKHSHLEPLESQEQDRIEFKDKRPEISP
In short: as §1

GABPA = biological target: T4, GABPA (Homo sapiens, UniProt Q06546 1-454)
T4 sequence: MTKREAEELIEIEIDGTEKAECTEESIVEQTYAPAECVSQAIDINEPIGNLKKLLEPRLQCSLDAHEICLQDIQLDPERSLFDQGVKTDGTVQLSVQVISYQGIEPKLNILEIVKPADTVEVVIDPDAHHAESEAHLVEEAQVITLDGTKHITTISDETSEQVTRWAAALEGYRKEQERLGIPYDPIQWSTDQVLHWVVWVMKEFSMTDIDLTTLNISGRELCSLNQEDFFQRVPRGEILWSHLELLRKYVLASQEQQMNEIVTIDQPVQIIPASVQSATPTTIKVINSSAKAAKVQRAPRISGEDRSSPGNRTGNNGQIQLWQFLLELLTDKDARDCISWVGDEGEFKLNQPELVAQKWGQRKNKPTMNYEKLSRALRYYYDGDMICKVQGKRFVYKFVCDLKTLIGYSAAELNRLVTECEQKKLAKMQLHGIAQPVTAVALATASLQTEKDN
In short: as §1

EHF = biological target: T5, EHF (Homo sapiens, UniProt Q9NZC4 1-300)
T5 sequence: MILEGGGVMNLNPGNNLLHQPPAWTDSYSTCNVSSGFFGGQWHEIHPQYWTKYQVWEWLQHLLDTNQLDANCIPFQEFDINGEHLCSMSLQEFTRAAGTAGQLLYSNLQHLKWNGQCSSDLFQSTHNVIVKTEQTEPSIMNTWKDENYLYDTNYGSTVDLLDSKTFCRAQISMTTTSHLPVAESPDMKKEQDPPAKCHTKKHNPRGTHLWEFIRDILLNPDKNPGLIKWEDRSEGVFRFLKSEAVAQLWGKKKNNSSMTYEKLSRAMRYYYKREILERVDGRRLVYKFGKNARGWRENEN
In short: as §1

SPI1 = SPI1 (Homo sapiens, UniProt P17947 1-270)
In short: as §1

ELK3 = biological target: T6, ELK3 (Homo sapiens, UniProt P41970 1-407)
T6 sequence: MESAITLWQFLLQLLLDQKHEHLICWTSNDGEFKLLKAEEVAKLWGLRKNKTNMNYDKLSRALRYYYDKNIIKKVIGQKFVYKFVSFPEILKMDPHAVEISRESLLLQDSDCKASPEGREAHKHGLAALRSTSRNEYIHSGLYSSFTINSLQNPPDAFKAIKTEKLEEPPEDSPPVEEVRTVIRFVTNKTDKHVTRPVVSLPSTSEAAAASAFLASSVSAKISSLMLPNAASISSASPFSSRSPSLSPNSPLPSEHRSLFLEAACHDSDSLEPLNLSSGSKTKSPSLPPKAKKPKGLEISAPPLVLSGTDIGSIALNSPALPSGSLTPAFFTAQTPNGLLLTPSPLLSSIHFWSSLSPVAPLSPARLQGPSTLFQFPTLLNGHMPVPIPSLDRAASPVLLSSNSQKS
In short: as §1

FEV = biological target: T7, FEV (Homo sapiens, UniProt Q99581 1-238)
T7 sequence: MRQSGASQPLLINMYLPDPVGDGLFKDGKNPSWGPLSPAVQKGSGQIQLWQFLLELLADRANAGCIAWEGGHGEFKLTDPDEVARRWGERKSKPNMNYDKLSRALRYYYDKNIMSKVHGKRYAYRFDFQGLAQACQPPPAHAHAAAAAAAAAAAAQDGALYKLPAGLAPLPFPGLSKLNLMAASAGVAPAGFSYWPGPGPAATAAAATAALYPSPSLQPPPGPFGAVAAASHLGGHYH
In short: as §1

ELF3 = biological target: T8, ELF3 (Homo sapiens, UniProt P78545 1-371)
T8 sequence: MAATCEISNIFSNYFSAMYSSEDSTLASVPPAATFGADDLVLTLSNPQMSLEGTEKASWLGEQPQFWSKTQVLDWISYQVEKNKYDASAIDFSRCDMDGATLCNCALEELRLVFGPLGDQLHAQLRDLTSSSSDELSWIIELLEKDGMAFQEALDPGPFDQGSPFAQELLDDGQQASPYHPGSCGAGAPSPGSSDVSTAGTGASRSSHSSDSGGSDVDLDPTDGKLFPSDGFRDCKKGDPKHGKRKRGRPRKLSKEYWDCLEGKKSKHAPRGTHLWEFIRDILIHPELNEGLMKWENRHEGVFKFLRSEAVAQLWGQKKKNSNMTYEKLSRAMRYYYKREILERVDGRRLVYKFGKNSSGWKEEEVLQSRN
In short: as §1

ETV1 = ETV1 (Homo sapiens, UniProt P50549 1-477)
In short: as §1

ERF = biological target: T9, ERF (Homo sapiens, UniProt P50548 1-548)
T9 sequence: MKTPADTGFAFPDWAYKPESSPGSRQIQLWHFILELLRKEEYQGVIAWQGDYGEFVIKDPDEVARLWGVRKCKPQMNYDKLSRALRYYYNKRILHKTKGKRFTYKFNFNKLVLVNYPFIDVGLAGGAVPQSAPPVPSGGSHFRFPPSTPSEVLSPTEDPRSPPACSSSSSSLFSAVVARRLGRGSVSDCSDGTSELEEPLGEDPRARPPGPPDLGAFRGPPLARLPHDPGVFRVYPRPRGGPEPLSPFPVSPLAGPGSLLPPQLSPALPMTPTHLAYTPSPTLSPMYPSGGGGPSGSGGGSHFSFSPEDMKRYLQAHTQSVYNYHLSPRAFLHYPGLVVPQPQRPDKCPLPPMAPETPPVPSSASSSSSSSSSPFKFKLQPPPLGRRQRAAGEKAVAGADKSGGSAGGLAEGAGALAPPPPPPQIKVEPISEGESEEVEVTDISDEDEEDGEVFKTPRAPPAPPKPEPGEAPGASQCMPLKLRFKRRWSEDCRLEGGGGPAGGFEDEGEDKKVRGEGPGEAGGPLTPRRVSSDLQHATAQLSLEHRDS
In short: as §1

ETS2 = biological target: T10, ETS2 (Homo sapiens, UniProt P15036 1-469)
T10 sequence: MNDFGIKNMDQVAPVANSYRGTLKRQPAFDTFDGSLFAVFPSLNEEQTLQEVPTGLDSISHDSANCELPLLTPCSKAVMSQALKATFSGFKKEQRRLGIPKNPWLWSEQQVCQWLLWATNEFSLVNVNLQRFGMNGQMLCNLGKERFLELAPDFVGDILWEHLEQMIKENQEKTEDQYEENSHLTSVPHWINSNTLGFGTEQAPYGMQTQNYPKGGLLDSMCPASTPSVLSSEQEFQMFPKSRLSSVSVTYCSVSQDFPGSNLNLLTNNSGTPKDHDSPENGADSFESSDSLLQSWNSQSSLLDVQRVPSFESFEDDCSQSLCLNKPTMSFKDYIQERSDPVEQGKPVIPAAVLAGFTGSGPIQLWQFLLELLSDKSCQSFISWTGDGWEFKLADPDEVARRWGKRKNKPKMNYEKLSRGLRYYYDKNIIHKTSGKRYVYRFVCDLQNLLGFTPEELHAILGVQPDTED
In short: as §1

ELF5 = biological target: T11, ELF5 (Homo sapiens, UniProt Q9UKW6-2 1-255)
T11 sequence: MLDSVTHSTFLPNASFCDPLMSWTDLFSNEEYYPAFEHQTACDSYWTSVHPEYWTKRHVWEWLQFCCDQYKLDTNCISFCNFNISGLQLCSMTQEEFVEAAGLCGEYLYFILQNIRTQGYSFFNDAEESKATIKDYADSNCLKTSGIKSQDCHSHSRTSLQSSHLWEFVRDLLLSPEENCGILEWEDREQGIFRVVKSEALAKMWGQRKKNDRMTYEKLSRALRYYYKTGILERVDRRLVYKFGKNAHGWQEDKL
In short: as §1

ETV3 = biological target: T12, ETV3 (Homo sapiens, UniProt P41162-2 1-143)
T12 sequence: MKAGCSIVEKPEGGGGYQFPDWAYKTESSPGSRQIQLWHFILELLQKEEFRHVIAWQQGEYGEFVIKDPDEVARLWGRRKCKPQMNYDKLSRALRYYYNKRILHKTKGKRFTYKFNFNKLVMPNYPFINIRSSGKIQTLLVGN
In short: as §1

ETV6 = ETV6 (Homo sapiens, UniProt P41212 1-452)
In short: as §1

ETV2 = biological target: T13, ETV2 (Homo sapiens, UniProt O00321 1-342)
T13 sequence: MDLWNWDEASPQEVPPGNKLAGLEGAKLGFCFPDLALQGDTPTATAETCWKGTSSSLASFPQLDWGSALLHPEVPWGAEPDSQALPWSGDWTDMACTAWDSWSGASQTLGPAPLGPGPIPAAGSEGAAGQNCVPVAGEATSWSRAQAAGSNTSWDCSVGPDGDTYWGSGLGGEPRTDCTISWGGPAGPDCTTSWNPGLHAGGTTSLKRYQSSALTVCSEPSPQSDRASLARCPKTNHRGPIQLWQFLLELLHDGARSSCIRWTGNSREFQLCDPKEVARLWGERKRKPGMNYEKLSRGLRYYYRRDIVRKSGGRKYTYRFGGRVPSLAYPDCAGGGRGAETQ
In short: as §1

ETV6, sequence (P41212 whole entry): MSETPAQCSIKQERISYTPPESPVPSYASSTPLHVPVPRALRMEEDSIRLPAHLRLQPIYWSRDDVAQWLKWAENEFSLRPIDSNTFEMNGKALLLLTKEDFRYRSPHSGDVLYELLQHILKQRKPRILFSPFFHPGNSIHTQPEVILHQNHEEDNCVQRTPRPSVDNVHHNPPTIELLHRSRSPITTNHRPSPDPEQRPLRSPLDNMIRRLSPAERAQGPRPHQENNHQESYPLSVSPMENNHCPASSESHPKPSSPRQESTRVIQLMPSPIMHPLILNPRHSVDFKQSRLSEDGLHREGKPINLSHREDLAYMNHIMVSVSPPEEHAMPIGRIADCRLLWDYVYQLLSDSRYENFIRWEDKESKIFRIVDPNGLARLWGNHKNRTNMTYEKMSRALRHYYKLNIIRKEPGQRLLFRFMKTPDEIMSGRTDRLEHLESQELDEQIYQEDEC
ETV1, sequence (P50549 whole entry): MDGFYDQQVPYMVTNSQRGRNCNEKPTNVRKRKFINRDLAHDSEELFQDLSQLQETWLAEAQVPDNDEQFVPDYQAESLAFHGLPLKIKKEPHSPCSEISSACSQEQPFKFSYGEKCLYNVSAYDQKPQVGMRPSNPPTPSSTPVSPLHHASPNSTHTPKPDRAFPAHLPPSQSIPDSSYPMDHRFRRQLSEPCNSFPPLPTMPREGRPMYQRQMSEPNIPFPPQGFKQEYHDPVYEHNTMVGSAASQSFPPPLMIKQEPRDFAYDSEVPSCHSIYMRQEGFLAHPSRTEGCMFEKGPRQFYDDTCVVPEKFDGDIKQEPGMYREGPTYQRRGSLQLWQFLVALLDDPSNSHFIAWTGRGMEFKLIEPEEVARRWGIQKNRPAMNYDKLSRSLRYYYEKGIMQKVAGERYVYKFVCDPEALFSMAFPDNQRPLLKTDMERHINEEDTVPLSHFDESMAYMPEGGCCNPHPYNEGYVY

GACATG was tested, and the binding signal (ELK1) was 1.01 fold enrichment (6-mer frequency, TF over GST control), the binding signal (SPIC) was 1.1 fold enrichment (6-mer frequency, TF over GST control) and the binding signal (ETV7) was 1.03 fold enrichment (6-mer frequency, TF over GST control).

In the case of AGTAGC, the binding signal (GABPA) is reported as 1.03 fold enrichment (6-mer frequency, TF over GST control), the binding signal (EHF) is reported as 1.01 fold enrichment (6-mer frequency, TF over GST control) and the binding signal (SPI1) is reported as 1.22 fold enrichment (6-mer frequency, TF over GST control). The binding signal (ELK3) was 1.05 fold enrichment (6-mer frequency, TF over GST control), the binding signal (FEV) was 1.04 fold enrichment (6-mer frequency, TF over GST control) and the binding signal (SPIC) was 1.04 fold enrichment (6-mer frequency, TF over GST control). For the same sequence, the binding signal (ELF3) was 1.03 fold enrichment (6-mer frequency, TF over GST control), the binding signal (ETV1) was 1.05 fold enrichment (6-mer frequency, TF over GST control) and the binding signal (ERF) was 1.01 fold enrichment (6-mer frequency, TF over GST control). The binding signal (ETS2) was 1.07 fold enrichment (6-mer frequency, TF over GST control), the binding signal (ELF5) was 1.04 fold enrichment (6-mer frequency, TF over GST control) and the binding signal (ETV3) was 1.08 fold enrichment (6-mer frequency, TF over GST control). The binding signal (ETV6) was 1.08 fold enrichment (6-mer frequency, TF over GST control).

For AGATGG, the binding signal (SPIC) was 1.1 fold enrichment (6-mer frequency, TF over GST control) and the binding signal (ETV2) was 1.02 fold enrichment (6-mer frequency, TF over GST control).
